Test results reported in PubChem BioAssay AID489037 (National Center for Advancing Translational Sciences (NCATS), 2010).
Where “and” joins values, the source holds several entries; their conditions need not be identical. Identical values can stand only once. Results filed as inconclusive are left out. The source holds several records for some structures; these can differ, active in one and inactive in another. Calls of active or inactive are those of the source. Calls come from the whole dose curve; as a rule, active = well fitted inhibition curve with a large enough effect; inconclusive = small, poorly fitted or top-dose-only effect, or effect the other way; inactive = no such curve, though single readings can be large or run the other way.

Molecular target: Nuclear receptor ROR-gamma (Mus musculus) (UniProt P51450)
Sequence (P51450 whole entry, looked up): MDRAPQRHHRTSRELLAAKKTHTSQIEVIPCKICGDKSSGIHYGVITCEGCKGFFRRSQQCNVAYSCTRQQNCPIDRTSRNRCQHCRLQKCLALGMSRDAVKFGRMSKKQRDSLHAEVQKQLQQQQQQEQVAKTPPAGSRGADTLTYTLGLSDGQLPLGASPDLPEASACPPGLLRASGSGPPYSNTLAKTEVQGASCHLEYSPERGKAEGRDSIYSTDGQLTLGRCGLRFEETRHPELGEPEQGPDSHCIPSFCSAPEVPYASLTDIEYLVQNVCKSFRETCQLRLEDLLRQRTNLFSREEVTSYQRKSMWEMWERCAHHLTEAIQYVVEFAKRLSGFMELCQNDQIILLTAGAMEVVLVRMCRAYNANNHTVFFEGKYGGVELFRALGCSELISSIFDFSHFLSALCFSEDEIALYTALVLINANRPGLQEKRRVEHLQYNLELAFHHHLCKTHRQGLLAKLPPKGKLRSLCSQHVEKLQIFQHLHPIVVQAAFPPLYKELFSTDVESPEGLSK
Assay: Secondary confirmation assay for inhibitors of ROR gamma transcriptional activity
Conditions: Drosophila S2 Gal4-RORgamma UAS-luciferase reporter, 20 h; series mostly up to 92.2 µM; activity change, negative = inhibition: at the top concentration
How it was run: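 Drosophila Schneider cells stably expressing Gal4-DBD/ROR gamma fusion (metallothionein promoter) with UAS-Photinus luciferase reporter. Compound preincubated 1 hr, then copper sulfate 700 uM final added; 20 hr at ambient temperature, luminescence read.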

| Structure (SMILES) | Potency | activity change, negative = inhibition |
| --- | --- | --- |
| COc1cc(OC)c(C(c2ccccc2)C(C)(C)C(=O)N2CC(C)CC(C)C2)c(OC)c1 (configuration not stated) | 5.12 µM (active) |  |
| COc1cc(O)c(C(CC(=O)N2CCCCC2)c2ccc3c(c2)OCO3)c(OC)c1 (configuration not stated) | 20.4 µM (active) |  |
| COc1cc(O)c(C(CC(=O)N2CC(C)CC(C)C2)c2ccc(O)cc2)c(OC)c1 (configuration not stated) | 2.04 µM (active) |  |
| COc1cc(O)c(C(CC(=O)N2CCCC(C)C2)c2cccc3ccccc23)c(OC)c1 (configuration not stated) |  | -26.6% (inactive) |
| O=C(/C=C/c1ccc(S(=O)(=O)N2CCOCC2)cc1)NC(=S)Nc1ccc(N2CCOCC2)cc1 | 2.04 µM (active) |  |
| CC(C)(C)c1ccc(-c2noc(CCC(=O)Nc3cccnc3)n2)cc1 | 0.257 µM (active) |  |
| COCOc1cc(OC)cc(OC)c1C(CC(=O)N1CC(C)CC(C)C1)c1ccc2c(c1)OCO2 (configuration not stated) | 4.07 µM (active) |  |
| COc1cc(O)c(C(CC(=O)N2CCC[C@H](C)C2)c2ccc3c(c2)OCO3)c(OC)c1 (some centres not stated) | 9.11 µM (active) and 3.23 µM (active) and inactive |  |
| COc1cc(OC)c2c(c1)OC(=O)CC2c1ccc2c(c1)OCO2 (configuration not stated) |  | 11.1% (inactive) |
| COc1cc(O)c(C(CC(=O)N2CCCC(C)(C)C2)c2ccc3c(c2)OCO3)c(OC)c1 (configuration not stated) | 5.12 µM (active) |  |
| COc1cc(O)c(C(CC(=O)N2CCC[C@@H](C)C2)c2ccc3c(c2)OCO3)c(OC)c1 (some centres not stated) | 5.12 µM (active) and 22.9 µM (active) and inactive |  |
| COc1cc(O)c(C(CC(=O)N2CCOCC2)c2ccc3c(c2)OCO3)c(OC)c1 (configuration not stated) |  | -21.1% (inactive) |
| COc1cc(O)c(C(CC(=O)N2CCCC(c3ccccc3)C2)c2ccc3c(c2)OCO3)c(OC)c1 (configuration not stated) |  | -5.56% (inactive) |
| CC(C)(C)c1ccc(S(=O)(=O)Nc2ccc(C(O)(C(F)(F)F)C(F)(F)F)cc2)cc1 | 20.4 µM (active) |  |
| Cc1ccc(O)c(C(CC(=O)NC2CCCCC2)c2ccccc2)c1 (configuration not stated) |  | 18.9% (inactive) |
| C[C@H]1O[C@@H](O[C@H]2[C@@H](O)C[C@@H](O[C@H]3[C@@H](O)C[C@H](O[C@H]4CC[C@@]5(C)[C@H](CC[C@@H]6[C@@H]5CC[C@]5(C)[C@@H](C7=CC(=O)OC7)CC[C@]65O)C4)O[C@@H]3C)O[C@@H]2C)C[C@H](O)[C@@H]1O | 1.44 µM (active) |  |
| COc1cc(O)c(C(CC(=O)NCc2ccccc2)c2ccc3c(c2)OCO3)c(OC)c1 (configuration not stated) |  | 8.94% (inactive) |
| COc1ccc(-c2c[n+]3c(n2-c2ccc(C)cc2)CCCCC3)cc1 | 11.5 µM (active) |  |
| Cc1ccc(Sc2cncc3sc(C(N)=O)cc23)cc1 | 0.204 µM (active) |  |
| O=C(CCCN1C(=O)/C(=C/c2ccccc2Cl)SC1=S)Nc1cccnc1 | 1.82 µM (active) |  |
| COc1cc(O)c(C(CC(=O)N2CCC(c3ccccc3)CC2)c2ccc3c(c2)OCO3)c(OC)c1 (configuration not stated) | inactive |  |
| O=S(=O)(c1ccc(NC(=S)N/N=C/c2ccc(Oc3ccccc3)cc2)cc1)N1CCOCC1 | 1.15 µM (active) |  |
